NS1 inh: blocks influenza NS1 protein function | Potency, µM (titrated, usually from 46.1 µM), without a hit: top-dose activity, positive = more growth | 270,000 tested, 0.4% active; calls by dose curve; further: potency means the concentration at half of the fitted maximal effect; actives are rising curves; nearly all actives have a fitted effect of over 50% in size
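S. cerevisiae expressing influenza A NS1, grown in glucose, washed, then diluted 1:100 into pH 6.0 -URA galactose medium with 23 nl compound. Growth recovery read as OD600; NS1-free strain serves as control.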
Cruzain inh Det: cruzain (T. cruzi) inhibition with detergent; Potency, µM, for inactives: max response, negative = inhibition, usual class: inhibitors; purified cruzain, Z-FR-AMC fluorescence, 0.01% Triton; 200,000 tested, 0.43% active; P25779;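 further: potency means the concentration at half of the fitted maximal effect; plate controls were neutral wells for no effect and buffer without enzyme for full effect; nearly all actives have a fitted effect of over 40% in size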
Target sequence (P25779 123-467 limits assumed): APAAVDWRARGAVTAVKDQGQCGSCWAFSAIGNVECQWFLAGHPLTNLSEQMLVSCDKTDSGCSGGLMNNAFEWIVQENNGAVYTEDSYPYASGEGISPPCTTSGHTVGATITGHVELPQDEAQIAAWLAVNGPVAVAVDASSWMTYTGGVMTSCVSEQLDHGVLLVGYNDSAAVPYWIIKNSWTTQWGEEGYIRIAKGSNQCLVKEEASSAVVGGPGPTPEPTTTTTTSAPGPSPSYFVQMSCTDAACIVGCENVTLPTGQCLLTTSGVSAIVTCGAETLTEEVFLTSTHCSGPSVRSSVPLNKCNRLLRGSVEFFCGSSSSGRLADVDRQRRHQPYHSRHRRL
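Purified cruzain (1.5 nM final) was preincubated with compounds for 15 min at room temperature in 100 mM sodium acetate pH 5.5, 5 mM DTT, 0.01% Triton X-100. Reaction started with 2 uM Z-FR-AMC; AMC fluorescence change over 60 s gave activity.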
Cruzain inh noDet: blocks cruzain activity in detergent-free assay. P25779. purified cruzain, Z-FR-AMC fluorescence, no detergent. Potency, µM, without a hit: max response, negative = inhibition, hits mostly inhibitors. 200,000 tested, 2.3% active. AID 1476;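 further: potency means the concentration at half of the fitted maximal effect; plate controls were enzyme without inhibitor for no effect and buffer without enzyme for full effect; nearly all actives have a fitted effect of over 40% in size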
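Detergent-free condition (0.00005% Triton X-100) in acetate buffer pH 5.5 with DTT. 1.5 nM enzyme and compound were pre-mixed 15 min, then 2 uM Z-FR-AMC substrate added; reaction progress from fluorescence change between first and third reads (60 s).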
NS1 inh valid: influenza NS1 function inhibition validation; activity change, negative = inhibition, % at 32.9 µM; shares compounds with NS1 inh; influenza NS1 function cell assay, 15-point titration; 1,400 tested, under 10 active; calls by dose curve; further: 0% is about no effect
PR8 titer: influenza NS1 inhibitors: inhibition of influenza A/PR/8/34 replication | shares compounds with NS1 inh | MDCK infected influenza A/PR/8/34, virus titer TCID50; stronger effect = lower value | virus titer (log TCID50), log10 TCID50 at 5 µM | 95 tested, 30% active; call rule not given here
Starred values were filed as active, the others as inactive; ? = inconclusive; nt = no result shown. Only a selection was taken, and hits are over-represented in it overall. Unless noted, the call rests on the fitted dose curve; in most records, active means well fitted curve in the direction sought with a large enough effect; inconclusive means small, poorly fitted or top-dose-only effect, or another doubt; inactive means no such curve, though single readings can be large; an effect the other way counts as inactive or inconclusive.

SMILES	NS1 inh	Cruzain inh Det	Cruzain inh noDet	NS1 inh valid	others
Cc1ccc(NC(=O)c2ccc(NC(=O)N3CCSc4ncccc43)cc2)cc1Cl	nt	-10.6%	-5.6%	nt
COc1ccc(NC(=O)NS(=O)(=O)c2ccc(C)cc2)cn1	-3.6%	nt	nt	nt
CC(C)N1CCC(=NNC(=O)c2ccccc2[N+](=O)[O-])CC1	-4.2%	-0.5%	5.2%	nt
Cc1cc2oc(=O)cc(-c3cc4ccccc4o3)c2cc1OC(=O)N(C)C	4.6%	nt	nt	nt
CC(C)(C)C1CCc2c(sc(NC(=O)Cn3nnc(-c4ccccc4Cl)n3)c2C#N)C1 (configuration not stated)	nt	-1.1%	-2.2%	nt
CCOCCCNS(=O)(=O)c1ccc(NC(=O)c2ccccc2)cc1	2.1%	2.5%	3.7%	nt
CC(=O)N=c1sc2ccccc2n1C	1.0%	-0.1%	-4.2%	nt
COc1ccccc1N1CCN(Cc2ccc(O)c3ncccc23)CC1	-53.1%	0.0%	19.1%	nt
Cc1cccc(NC(=O)NCc2ccc3c(c2)cc(C)n3C)c1	11.2µM*	5.7%	7.94µM*	12.7
COc1ccc(OC)c(CCNC(=O)c2cc3cccc4c3n2CCS4)c1	nt	-10.3%	7.2%	nt
O=S(=O)(Cc1ccccc1)c1nnnn1C1CCCCC1	nt	4.5%	-1.3%	nt
CCCn1c(-c2ccc(F)cc2)nc2c(NC(C)CN(C)C)nc(C)nc21 (configuration not stated)	nt	0.5%	-6.4%	nt
O=C(NC(=S)Nc1ccc(N2CCCC2)cc1)c1ccccc1[N+](=O)[O-]	?	-2.4%	?	2.1
CN(C)c1ccc(N=Nc2ccccc2)cc1	nt	-8.1%	-12.6%	nt
CN(C)C(=O)Oc1ccc2oc(=O)cc(-c3cc4ccccc4o3)c2c1	?	nt	nt	-4.4
O=C(CSc1nc2c([nH]c3ccccc32)c(=O)n1-c1ccc(F)cc1)NCC1CCCO1 (configuration not stated)	nt	-1.3%	-2.6%	nt
Cc1ccc(-n2nc(C)c3nc(CCC(=O)Nc4ccc(F)cc4)c(=O)n(C)c32)cc1	nt	1.3%	-0.9%	nt
CCCCNC(=O)c1onc(CCl)c1C(=O)OC	1.12µM*	11.3%	-3.6%	-8.0
COc1ccccc1N/C(=N/c1nc(C)cc(C)n1)NC(C)=O	-4.4%	3.0%	2.0%	nt
CCOC(=O)C1=C(c2ccccc2)N=c2s/c(=C\c3ccc(O)cc3)c(=O)n2C1c1cccs1 (configuration not stated)	7.08µM*	0.7%	12.6µM*	-15.4
O=C(CC1NCCNC1=O)Nc1ccc(Cl)c(Cl)c1 (configuration not stated)	-0.2%	-3.8%	-12.0%	nt
COC(=O)CCCC(=O)N1CCCC(C(=O)c2ccc(OC)cc2C)C1 (configuration not stated)	?	nt	nt	-10.9
CNC(=O)Oc1ccc2c(c1)[C@@]1(C)CCN(C)C1N2C (some centres not stated)	nt	3.0%	-4.5%	nt
CCOC(=O)N1CCN(S(=O)(=O)c2ccc(C(=O)NNc3nc4c(C)cc(C)cc4s3)cc2)CC1	3.98µM*	-2.4%	-4.2%	?
CCCCNC(=O)c1cc2n(n1)C(C(F)(F)F)CC(c1ccccc1)N2 (configuration not stated)	7.1%	-2.1%	?	nt
SMILES	NS1 inh	Cruzain inh Det	Cruzain inh noDet	NS1 inh valid	others
CC(C)(C)N(Cc1ccccc1)C(=O)CCc1ccccc1	?	nt	nt	-32.6
CC(=O)NC(NC(=S)Nc1ccc(S(N)(=O)=O)cc1)C(Cl)(Cl)Cl (configuration not stated)	3.8%	nt	nt	nt
COC(=O)C1(C(=O)OC)C/C=C\C/C=C\c2ccccc2C1C[N+](=O)[O-] (configuration not stated)	nt	3.5%	-7.0%	nt
COc1ccc(OC)c(S(=O)(=O)n2ccnc2)c1	2.4%	nt	nt	nt
CCN1CCCC1CN(Cc1cc2cc(C)ccc2[nH]c1=O)C(=O)Nc1ccccc1OC (configuration not stated)	11.2µM*	1.9%	-5.7%	-5.5
COc1cc(/C=N/NC(=O)c2sc3nc(C)cc(C)c3c2N)ccc1O	?	nt	nt	4.6
O=C(NCc1ccco1)c1ccc2c(c1)N(Cc1cccc(Cl)c1)C(=O)c1ccccc1S2(=O)=O	nt	-3.6%	?	nt
CN(C)c1oc(-c2ccc(OCc3ccc(Cl)cc3)cc2)nc1C#N	10µM*	?	20µM*	-3.3
COc1cc(C2CC(=O)Nc3c2c(C)nn3-c2nncc(-c3ccccc3)n2)cc(OC)c1OC (configuration not stated)	nt	-5.8%	?	nt
CCOc1ccc(-c2nnn(CC(=O)NCc3ccc(OC)cc3)n2)cc1OCC	-2.2%	0.5%	23.6%	nt
Cc1cc(C)cc(NC(=S)NCc2cccn2C)c1	10µM*	-9.8%	-8.1%	-5.9

Source: PubChem (National Center for Advancing Translational Sciences (NCATS))
